This is an account of results in PubChem BioAssay (NCI).

Experiment in all cases: NCI-60 one-dose screen, 48 h (100 = growth as untreated, 0 = no growth, -100 = all killed)
What all share (conditions): 10 µM unless noted

The subject of experiment [1] is RPMI-8226 leukemia.
In experiment [2] the test system is OVCAR-8 ovarian.
In experiment [3] the test system is OVCAR-5 ovarian.
Experiment [4] relates to OVCAR-4 ovarian.
The test system of experiment [5] is SK-OV-3 ovarian.
Experiment [6] has as its system IGROV1 ovarian.
Experiment [7] relates to OVCAR-3 ovarian.
The test system of experiment [8] is HS 578T breast.
Experiment [9] relates to NCI/ADR-RES ovarian.

SMILES strings stand for the structures. This is part of a sample that, as a whole, favours compounds with a hit. Of some 83,000 tested, about 20% had one in any assay.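 Plates (96-well) were seeded with cells, treated with compound at one concentration, and incubated for 48 hours before percent growth was determined.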 A number with no mark means an inactive call. Active and inactive are the calls of the source. The calls were made as follows: active = growth percent below 10; inactive = the rest.

Regarding `O=C1/C(=C\c2cn(Cc3ccccc3)c3ccc(Br)cc23)c2ccccc2N1c1c(Cl)cccc1Cl`, the growth is 104% in experiment [1]; 98% in [2]; 99% in experiment [3]; 91.9% in experiment [4]; 101% in [5]; 105% in experiment [6]. The figures for the growth in experiment [7], in experiment [8] and in experiment [9] were 119%, 110% and 98.4%, respectively.

Regarding `N#C/C(=C\c1ccc(Br)cc1)n1nnc2cccc(F)c21`, the growth is -19.6% (active) in experiment [1]; 8.42% (active) in experiment [2]; 10.5% in [3]; 17.5% in experiment [4]; 78.3% in experiment [5]; 4.13% (active) in experiment [6]. Moreover, the growth is -31.5% (active) in experiment [7], -11.1% (active) in experiment [8] and 3.27% (active) in experiment [9].

In the case of `CCOC(=O)c1c(C)nc2c(c1N)C(=O)C(=O)N2Cc1ccc(C(F)(F)F)cc1`, the growth in experiment [1] is 27.2%; in experiment [2], 63.3%; in [3], 91.7%; in experiment [4] it was 69.3%; in experiment [5], 82.9%; in [6], 62.5%. The results for the growth in experiment [7], in experiment [8] and in experiment [9] were 18%, 65.7% and 17.7%, respectively.

Turning to `Clc1cc(Cl)cc(N2N=C(c3cccc(Nc4ccncc4)c3)CC2c2ccc(Br)cc2)c1` (stereo not given), the growth in [1] is 21.3%; in experiment [2] it was -13.7% (active); in experiment [3], 77.2%; in experiment [4], 2.37% (active); in [5], 83.3%; in [6], 12.3%. Besides, the growth in experiment [7] is 57.6%; in experiment [9] it was 51.2%.

`O=c1[nH]c2c(s1)CCCC2CN1CCCCC1` (stereo not given): the growth in experiment [1] was 103%; in experiment [2], 113%; in [3], 89.2%; in experiment [4], 113%; in experiment [5], 86.6%; in experiment [6] it was 120%. Further, the values for the growth in experiment [7], in experiment [8] and in experiment [9] were 111%, 105% and 99%, respectively.

As to `O=C1/C(=C/c2ccc(O)cc2)COc2ccc(-c3ccccc3)cc21`, the growth in experiment [1] was -29.7% (active); in [2], 71.9%; in [3] it was 102%; in experiment [4], 100%; in experiment [5], 107%; in experiment [6], 51.6%. The figures for the growth in experiment [7], in experiment [8] and in experiment [9] were 56.5%, 88.2% and 78.2%, respectively.

Turning to `NC(=S)N/N=C(/c1ccccc1)c1ccccc1N`, the growth in experiment [1] was 72.6%; in experiment [2] it was 64.7%; in experiment [3], 94.8%; in [4], 78.5%; in [5] it was 108%; in [6], 40.1%. Besides, the growth is 50.7% in [7], 97.2% in [8] and 74.2% in [9].

Regarding `O=C(N/N=C/c1ccc(O)c(O)c1)c1sc2ccccc2c1Cl`, the growth in experiment [1] was 16.6%; in experiment [2], 90.4%; in experiment [3], 100%; in experiment [4], 92.7%; in experiment [5], 75.7%; in experiment [6], 64.1%. Moreover, the growth was 96.9% in [7], 84.4% in experiment [8] and 83.7% in experiment [9].

On to `CC1=NNC(=O)C1CCC(=O)N/N=C(\C)c1ccc2ccccc2c1` (stereo not given), for which the growth in experiment [1] is 107%; in [2], 102%; in experiment [3], 77.2%; in experiment [4], 117%; in experiment [5], 126%; in experiment [6], 92.6%. The growth was 105% in experiment [7], 114% in [8] and 94.3% in experiment [9].

For the compound `O=C(N/N=C/c1cccc(O)c1)c1ccccc1Nc1cccc(C(F)(F)F)c1`, the growth was 87.5% in [1]; 75% in experiment [2]; 92.3% in [3]; 58.9% in [4]; 78.4% in [5]; 95.3% in experiment [6]. The figures for the growth in experiment [7], in [8] and in experiment [9] were 62.1%, 91.8% and 83.4%, respectively.

For `Nc1cc(N)c2cccnc2c1O`, the growth in experiment [1] is 88%; in experiment [2], 68.6%; in [3], 96%; in [4] it was 91.2%; in [5] it was 101%; in experiment [6], 66.7%. For the same compound, the growth in [7] is 89%; in experiment [8], 63.6%; in [9] it was 71.7%.

Turning to `COc1cc(NCC(O)CN(CC(C)C)C2CCCC2)c2ncccc2c1` (stereo not given), the growth in experiment [1] is 94.6%; in experiment [2], 86.5%; in experiment [3], 101%; in experiment [4] it was 42.3%; in [5] it was 93.3%; in [6], 88.8%. Also, the values for the growth in [7], in experiment [8] and in experiment [9] were 63.7%, 73.3% and 89.2%, respectively.

Consider `Cc1cc2cc3cc(C)c(N)cc3[n+](C)c2cc1N`, for which the growth is -1.31% (active) in experiment [1]; 1.23% (active) in experiment [2]; 46.2% in experiment [3]; 10% in experiment [4]; 26% in [5]; 16.1% in experiment [6]. For the same compound, the growth was 1.65% (active) in experiment [7], 9.56% (active) in experiment [8] and 48.5% in experiment [9].

For `C#CCn1cc(C=C2C(=O)NC(=S)NC2=O)c2cc(Cl)ccc21`, the growth in experiment [1] was -14.9% (active); in experiment [2], 12.1%; in experiment [3] it was 56.9%; in experiment [4], 56.1%; in experiment [5], 81.7%; in experiment [6] it was -40.6% (active). Further, the growth is -36.4% (active) in experiment [7], -0.874% (active) in [8] and 19.5% in experiment [9].

For the compound `CCCN=C(N)c1ccc(NC(=O)c2ccc(C(=O)Nc3ccc(C(N)=NCCC)cc3)cc2)cc1`, the growth in [1] is 90.6%; in experiment [2] it was 95.7%; in experiment [3], 94.8%; in experiment [4], 99.7%; in experiment [5] it was 95.6%; in experiment [6] it was 96.6%. In addition, the growth in experiment [8] was 102%; in [9], 98.4%.

On to `Cn1ncc2c(Nc3ccccc3Cl)nc(Cl)nc21`, for which the growth in experiment [1] was 62.1%; in experiment [2], 113%; in experiment [3] it was 96.4%; in experiment [4], 96.3%; in [5], 104%; in [7] it was 164%. For the same compound, the growth in experiment [8] was 136%; in [9] it was 100%.

As to `O=C(Nc1ccc2cc3ccc(NC(=O)N4CCCCCC4)cc3nc2c1)N1CCCCCC1`, the growth in experiment [1] was -36.8% (active); in experiment [2] it was -28.3% (active); in experiment [3], 4.88% (active); in [4], -44.8% (active); in experiment [5], -36.7% (active); in experiment [6], -48.5% (active). Besides, the growth is -69.2% (active) in [7] and 36.7% in [9].

On to `CO[C@@H]1[C@H](N(C)C(=O)c2ccccc2)C[C@@H]2O[C@]1(C)n1c3ccccc3c3c4c(c5c6ccccc6n2c5c31)C(=O)NC4=O`, for which the growth in experiment [1] is 67.1%; in experiment [2], 54%; in experiment [3] it was 57%; in experiment [6], 7.2% (active); in experiment [7], 46.7%; in [8], 20.5%. Also, the growth in experiment [9] is 42.9%.

Take `O=S(=O)(c1ccc(N/N=C\c2ccccc2)cc1)c1ccc(N/N=C/c2ccccc2)cc1`: the growth in experiment [1] was 85.6%; in [2], 30.3%; in experiment [3], 84.7%; in experiment [4] it was 44.7%; in experiment [5] it was 74%; in experiment [7] it was 72.2%. In addition, in [9], the growth is 53.1%.

As to `CC(C)CN(C(=O)c1ccc(Cl)cc1)c1c(N)n(CC(C)C)c(=O)[nH]c1=O`, the growth in experiment [1] was 84.8%; in experiment [2], 93.8%; in [3] it was 88.3%; in experiment [4], 107%; in [5], 26.8%; in experiment [7] it was 115%. Also, in experiment [9], the growth is 101%.

In the case of `CC(=O)O[C@]1(C(C)=O)CC[C@H]2[C@@H]3C=C(Cl)C4=CC(=O)CC[C@]4(C)[C@H]3CC[C@@]21C`, the growth in [1] was 92.7%; in [2], 101%; in [3], 101%; in [4], 100%; in [5] it was 107%; in [9], 99.6%.

Consider `NC(=O)c1cccc(-c2cc(C(N)=O)ccc2Cl)c1`, for which the growth in experiment [1] was 14.3%; in [2], 28.9%; in experiment [3] it was 51.3%; in experiment [4] it was 58.6%; in experiment [5] it was 88.9%; in experiment [6] it was 49.3%. Further, the figures for the growth in [8] and in experiment [9] were 5.29% (active) and 19%, respectively.

As for `COC(=O)C1NC(=S)N(c2ccc(Cl)cc2)C1/C=C/c1ccccc1` (stereo not given), the growth in [1] was 95.8%; in experiment [2], 101%; in experiment [3] it was 99.8%; in [6], 106%; in experiment [7], 101%; in experiment [8] it was 107%. Further, the growth in [9] was 90%.

On to `COc1cc(C(=O)/C=C/c2c(C)n([O-])c3ccc(Cl)cc3[n+]2=O)cc(OC)c1OC`, for which the growth in experiment [1] was -35.2% (active); in [2], 23%; in experiment [3] it was 86.6%; in experiment [4] it was 70.7%; in experiment [5], 87.3%; in [6], -30.3% (active). Besides, the values for the growth in [7] and in experiment [9] were 23.2% and 39%, respectively.

For the compound `O=C(O)/C=C\C(=O)N1C/C(=C\c2ccccc2Cl)C(=O)/C(=C/c2ccccc2Cl)C1`, the growth in experiment [1] is 3.9% (active); in experiment [2], 4.98% (active); in experiment [3] it was 2.41% (active); in experiment [6], 1.94% (active); in [7], -37.7% (active); in experiment [8], 47.1%.
